Here are results for 59 molecules from PubChem BioAssay AID624417 (National Center for Advancing Translational Sciences (NCATS), 2012).

SMILES strings stand for the structures. Hit rate of the full screen: of about 410,000 compounds, about 6,400 (1.6%) were called active. About 20% were inconclusive and are not listed. Calls follow the shape of the dose curve; as a rule, active = well fitted inhibition curve with a large enough effect; inconclusive = small, poorly fitted or top-dose-only effect; inactive = no such curve, though single readings can be large or run the other way. The list comes from a sample in which actives are over-represented; it also holds similar structures and randomly drawn compounds. Entries that show only a call come without a potency.
Potency is read from the fitted curve at half-maximal effect.

Glucagon-like peptide 1 receptor (Homo sapiens), sequence (P43220 whole entry, looked up): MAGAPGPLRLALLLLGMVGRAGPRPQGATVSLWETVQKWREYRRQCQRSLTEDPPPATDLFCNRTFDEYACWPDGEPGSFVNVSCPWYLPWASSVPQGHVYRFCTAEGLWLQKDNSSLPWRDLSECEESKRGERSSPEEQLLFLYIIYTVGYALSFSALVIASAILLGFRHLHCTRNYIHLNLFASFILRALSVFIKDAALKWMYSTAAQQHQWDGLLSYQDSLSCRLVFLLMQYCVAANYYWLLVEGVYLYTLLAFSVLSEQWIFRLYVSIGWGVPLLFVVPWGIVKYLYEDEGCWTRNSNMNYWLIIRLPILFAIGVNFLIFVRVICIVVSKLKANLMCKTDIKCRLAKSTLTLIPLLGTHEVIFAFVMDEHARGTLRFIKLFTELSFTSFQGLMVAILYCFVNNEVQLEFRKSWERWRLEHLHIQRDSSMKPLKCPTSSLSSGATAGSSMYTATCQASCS

The assay deals with Glucagon-like peptide 1 receptor (Homo sapiens) (UniProt P43220). Put plainly: qHTS of GLP-1 Receptor Inverse Agonists (Inhibition Mode). Also: nearly all actives have a fitted effect of over 55% in size. The settings on record: HEK293 GLP-1R CRE-luciferase, luminescence, 24 h, GLP-1R form is constitutively active; series mostly up to 38.3 µM. In a few lines:
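Inverse agonists were sought by their lowering of basal cAMP reporter luciferase output in HEK293 cells stably carrying constitutively active human GLP-1R, after 24 h compound treatment.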
(In general: qHTS replaces the single test concentration by a dilution series.)
On to `CCc1ccccc1OCC(=O)Nc1nnc(C2CC2)s1`, for which the Potency result was “inactive”.

Consider `CCc1nc2c(OCc3ccc(F)c(F)c3)cccn2c1N(C)C(=O)c1ccco1`, for which the Potency entry is “inactive”.

Take `Cc1cc(C)c2sc(NC(=O)c3ccc(S(=O)(=O)N4CCCC4)cc3)nc2c1`: the Potency entry was “inactive”.

For `CCCCN(C=O)c1c(CC)nc2c(OCc3ccccc3C(=O)OC)cccn12`, the Potency result is “inactive”.

For the molecule `CCN(CC)C(=O)C1=C(C)N(Cc2ccc(OC)cc2)C(=O)C(CC(=O)NCc2ccco2)C1` (centres undefined), the Potency entry is “inactive”.

On to `Oc1ccc(/C=N/Nc2ccc(C(F)(F)F)cn2)cc1O`, for which the Potency entry was “inactive”.

In the case of `O=C(NCc1ccc(F)cc1F)[C@@H]1CCCN1C(=O)[C@@H]1CCCN1C(=O)c1cccc(Cl)c1`, the Potency entry is “inactive”.

For the molecule `O=C(OCc1cn([C@H]2C[C@H](c3ccccc3)N(C(=O)c3cccs3)C[C@@H]2O)nn1)c1ccccc1`, the Potency entry is “inactive”.

As to `COc1cccc(NC(=O)CN2CCN(c3nc(-c4cccc(OC)c4)cs3)CC2)c1`, the Potency was 10 µM (active).

For `O=C1CCC(C(=O)OCC(=O)Nc2ccc(OC(F)F)cc2)=NN1`, the Potency entry is “inactive”.

In the case of `CCOc1cccc(-n2nnnc2-c2ccc(OC)cc2)c1`, the Potency is 2.51 µM (active).

On to `O=C(NCCN1CCOCC1)c1ccc2c(c1)N(Cc1cccc(Cl)c1)C(=O)c1ccccc1S2(=O)=O`, for which the Potency result is “inactive”.

On to `CCC1(CC)Cc2ccccc2-c2nc3ccccc3c(=O)n21`, for which the Potency is 8.91 µM (active).

For `COc1ccc(C(CNC(=O)c2ccc(S(=O)(=O)Nc3ccccc3F)cc2)N(C)C)cc1` (centres undefined), the Potency entry was “inactive”.

For the molecule `COc1ccc(NC(=O)CN(C)C(=O)c2cc(C)oc2C)cc1`, the Potency result is “inactive”.

For the molecule `COCCN(CCOC)S(=O)(=O)c1ccc(/C(O)=C(\C#N)c2nc3ccccc3[nH]2)cc1`, the Potency result was “inactive”.

Turning to `Cc1nc(NC(=O)C2CCCCC2)sc1C`, the Potency was 8.91 µM (active).

For the molecule `COc1ccc(N2CCN(C(=O)CCc3nc(-c4ccc(C)cc4)no3)CC2)cc1`, the Potency entry was “inactive”.

In the case of `CCN(CC)C(=O)C1CCCN(Cc2cccc(Cl)c2)C1` (centres undefined), the Potency result is “inactive”.

Take `O=C(c1cccs1)N1CCN(Cc2ccc3c(c2)OCO3)CC1`: the Potency result is “inactive”.

Regarding `O=C1CCC(CCC(=O)N2CCCC(C(=O)c3ccc(Cl)cc3)C2)=NN1` (centres undefined), the Potency entry is “inactive”.

Turning to `Cc1ccc(C)c(NS(=O)(=O)c2ccc(OCC(=O)NCc3cccnc3)cc2)c1`, the Potency result was “inactive”.

`Cn1c(NCc2cccnc2)nc2cc(-c3ccc(F)cc3)sc2c1=O`: the Potency entry was “inactive”.

For `COC(=O)c1ccc2c(c1)S(=O)(=O)NC2C` (centres undefined), the Potency entry is “inactive”.

On to `CC(=O)C[C@@H]1OC[C@H](CO)N1S(=O)(=O)c1ccc(C)cc1`, for which the Potency result is “inactive”.

As for `CCOC(=O)[C@]12CCCC=C1N(CCC1=CCCCC1)C(=O)[C@H](CC(=O)N1CCOCC1)C2`, the Potency entry is “inactive”.

On to `Cc1ccc(-c2c(N)nc3ncccn23)cc1`, for which the Potency entry was “inactive”.

With `COc1ccc(OC)c(C(O)c2ncc(-c3cccc(C(F)(F)F)c3)[nH]2)c1` (centres undefined), the Potency entry was “inactive”.

Take `CC1(C)CC(=O)C=C(c2ccc(COC(=O)c3cc(F)cc(F)c3)cc2)C1=O`: the Potency entry was “inactive”.

With `O=c1cc(CN2CCN(c3cccc(Cl)c3)CC2)c2cc3c(cc2o1)CCCC3`, the Potency entry was “inactive”.

For `COc1ccc(C(C)(C)C)cc1NC(=O)CN(C)C1=NS(=O)(=O)c2ccccc21`, the Potency result was “inactive”.

Regarding `COC(=O)c1sccc1S(=O)(=O)N(CC(=O)Nc1ccc(C)c(F)c1)c1ccc(C)c(C)c1`, the Potency is 8.91 µM (active).

For the molecule `NS(=O)(=O)c1ccc(CCNc2nc(C(F)(F)F)nc3ccccc23)cc1`, the Potency entry is “inactive”.

As for `CC1=C(C(=O)N(C)C)CC(CC(=O)NCCc2ccccn2)C(=O)N1CCC1=CCCCC1` (centres undefined), the Potency result is “inactive”.

Consider `C[C@H](CO)N1C[C@H](C)[C@@H](CN(C)C(=O)C2CCCCC2)OCc2cnnn2CCCC1=O`, for which the Potency entry was “inactive”.

In the case of `COc1ccc(C(O)C(O)(C(=O)OC(C)C)c2ccc(C)cc2)cc1` (centres undefined), the Potency result was “inactive”.

`CN1CCN(CCCNC(=O)c2cc3c(=O)oc4ccccc4c3s2)CC1`: the Potency result was “inactive”.

`Cn1cnc(S(=O)(=O)N2C[C@@H](O)COC[C@@H]3O[C@H](CC(=O)NC4CCC4)CC[C@H]32)c1`: the Potency entry was “inactive”.

Consider `O=S(=O)(O)c1nc2ccccc2n1Cc1ccc(Cl)cc1Cl`, for which the Potency was 10 µM (active).

For the molecule `C[C@H]1CN([C@@H](C)CO)C(=O)CCCn2nncc2CO[C@@H]1CN(C)S(=O)(=O)c1cccc(C#N)c1`, the Potency result is “inactive”.

`COc1ccc(OC)c(CN2C(=O)CCC2(C)c2nnnn2Cc2ccccc2)c1` (centres undefined): the Potency result is “inactive”.

As for `CCCCC(O)C1=C[N+](=O)CC=C1` (centres undefined), the Potency result is “inactive”.

Turning to `CCCNC(=O)c1cc(C2CCCCN2S(=O)(=O)c2cn(C)cn2)on1` (centres undefined), the Potency result was “inactive”.

Turning to `N#CCSc1nc2ccc(N3CCOCC3)cc2c(=O)n1CCc1ccccc1`, the Potency result is “inactive”.

With `CN(c1ccc(OCC(=O)O)cc1)S(=O)(=O)c1ccc2ccccc2c1`, the Potency result is “inactive”.

With `O=C(CSCc1ccc(Cl)cc1)N1CCN(Cc2ccc3c(c2)OCO3)CC1`, the Potency was 10 µM (active).

On to `CC1(C(=O)NCc2ccccc2)CN(S(C)(=O)=O)CC(=O)N1CC(F)(F)F` (centres undefined), for which the Potency entry was “inactive”.

With `CC1CCc2sc(C(=O)N/N=C/C3CCCCC3)cc2C1` (centres undefined), the Potency entry was “inactive”.

With `Cc1ccc(CCNC(=O)C2CCN(c3nnc(-n4cccc4CNc4ccc(C)cc4)s3)CC2)cc1`, the Potency was 4.47 µM (active).

On to `Cc1ccc(NC(=O)CCC(=O)N2CCC(c3ccccc3)=N2)cc1S(=O)(=O)N1CCCCC1`, for which the Potency entry was “inactive”.

`COc1ccccc1C(CNC(=O)c1cccc(NS(=O)(=O)c2ccc(Br)cc2)c1)N(C)C` (centres undefined): the Potency was 10 µM (active).

Consider `C[C@H]1Cn2cnc(C(=O)N[C@@H](Cc3c[nH]c4ccccc34)C(=O)OC(C)(C)C)c2C(=O)N1`, for which the Potency result was “inactive”.

Regarding `NC(=O)CSc1nnc(-c2cccc(S(=O)(=O)N3CCOCC3)c2)o1`, the Potency entry was “inactive”.

For `CCc1ccccc1NC(=S)Nc1cc(OC)c(NC(=O)C(C)C)cc1OC`, the Potency entry was “inactive”.

Take `Cc1ccc(NC(=O)COC(=O)C2CC2)cc1S(=O)(=O)N1CCOCC1`: the Potency entry is “inactive”.

As to `CCOC(=O)C1(C)CCCN(C(=O)c2ccc(N(C)C)cc2)C1` (centres undefined), the Potency entry is “inactive”.

Turning to `CC(NC(=O)CN1CCN(Cc2ccc(Cl)cc2)C1=O)c1ccc2c(c1)OCCO2` (centres undefined), the Potency result is “inactive”.

Regarding `CSc1ncccc1C(=O)NCC(c1ccco1)N1CCCCC1` (centres undefined), the Potency result was “inactive”.

For `CC(C)Cc1ccc(-c2cc3nc(NCc4cccc(Cl)c4)ccn3n2)cc1`, the Potency was 2.82 µM (active).
